Experimental data as given in PubChem BioAssay.
Activity calls are given as the source filed them.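 How the source made its calls, unless noted: active means inhibition above 20% together with a positive visual image hit; inconclusive means visual image hit but inhibition not above 20%; inactive means no visual image hit.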

How the values were obtained:
[1] = inhibitors of TNFa-induced NFkB p65 translocation, primary screen, imaging, HUVEC, MLSMR starter and 10KST1 sets (AID 438); settings: HUVEC TNFa-induced p65 nuclear translocation; cell count: measured here: nuclei count (cytotoxicity indicator), at 2.08 µM; inhibition: at 2 µM, stronger effect = higher value, 0% TNFa-plus-vehicle, 100% no-TNFa wells;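 further: compound added about 3h40 before a 20 min TNFalpha stimulation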;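 on inhibition: signal is the nuclear over cytoplasmic p65 intensity ratio per well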
[2] = reduction of polyQ htt aggregates in cells – imaging, exon1htt(103Q)mCFP cells, high-content imaging, primary screen (AID 483;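 active means visual image review flags a hit and inhibition of aggregation exceeds 20%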;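 further: compound exposure lasted 3 days before fixation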;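 on nuclei count: percent of the per-plate median nuclei count of sample wells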); settings: exon1htt(103Q)mCFP cell line, aggregate imaging, at 2 µM; inhibition of aggregation: stronger effect = higher value; nuclei count: measured here: cell count, toxicity
[3] = endothelial E-selectin expression blockers – imaging, HUVEC, immunofluorescence, MLSMR starter and 10KST1 sets, primary screen (AID 487;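 active means visually confirmed hit in the image check and inhibition above 20%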;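 on inhibition: signal is fraction of cell area covered by stained E-selectin grains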;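 on nuclei count: 100% = median nuclei count of all wells on the same plate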); settings: HUVEC TNFalpha-induced E-selectin immunofluorescence imaging, at 2 µM; inhibition: stronger effect = higher value; nuclei count: measured here: cell number, toxicity
[4] = target: Voltage-gated potassium channel subunit beta-2 (Rattus norvegicus) (UniProt P62483); experiment: inhibitors of rat Kvbeta2 reductase activity – biochemical, NADPH fluorescence, primary screen (AID 622;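 active means fluorescence slope higher than the sample average by over 3 SD, cut at about -0.22 in these data, passing the limit was not always enough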;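 further: slope of raw intensity against log time taken from 70 to 1610 s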); settings: recombinant KvBeta, 4-cyanobenzaldehyde reduction, at 10 µM, stronger effect = higher value
[5] = target: Voltage-gated potassium channel subunit beta-2 (Rattus norvegicus) (UniProt P62483); experiment: enhancers of rat Kvbeta2 NADPH turnover – biochemical, NADPH fluorescence, primary screen (AID 623;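 active means NADPH fluorescence slope more negative than the mean of all samples by about 3 SD, 99.7% confidence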;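 further: fluorescence intensity change per second fitted from 20 to 320 s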); settings: Recombinant KvBeta, NADPH fluorescence decrease slope, 10 min; at 10 µM; stronger effect = lower value
[6] = target: Alpha-2C adrenergic receptor (Homo sapiens) (UniProt P18825); experiment: compounds altering alpha2C-coupled GIRK flux – cell-based, HEK293 alpha2C/GIRK1/2, thallium flux, primary screen (AID 624;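 active means fluorescence slope after compound addition differing from the mean of all screened samples at 99.7% confidence, in either direction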;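 further: slope of fluorescence ratio to pre-addition baseline per second over 15 to 24 s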); settings: thallium flux BTC fluorescence, at 10 µM, actives lie on both sides
[7] = blockers of RIG-like receptor reporter activation – cell-based, Sendai virus stimulus, luciferase, 10K MLSCN set, TLR/RLR signaling modifier project, primary screen (AID 602276;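 active means inhibition at or above 50% at 10 µM; inactive means inhibition below 50%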;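 further: firefly luciferase from ISG56 promoter only with Renilla not read in this screen; 0% = Sendai virus plus DMSO and 100% = medium plus DMSO without virus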); settings: HEK293 RL24 IRF3 luciferase reporter, at 10 µM, stronger effect = higher value
[8] = TLR3 IRF3 reporter activation blockers – cell-based, poly I:C stimulus, luciferase, 10K MLSCN set, primary screen (AID 602277;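 active means inhibition of the reporter signal at or above 50%; inactive means inhibition below 50%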); settings: HEK293-TLR3 RL24 IRF3 luciferase reporter, at 10 µM, stronger effect = higher value

Voltage-gated potassium channel subunit beta-2 (Rattus norvegicus), sequence (P62483 whole entry, looked up): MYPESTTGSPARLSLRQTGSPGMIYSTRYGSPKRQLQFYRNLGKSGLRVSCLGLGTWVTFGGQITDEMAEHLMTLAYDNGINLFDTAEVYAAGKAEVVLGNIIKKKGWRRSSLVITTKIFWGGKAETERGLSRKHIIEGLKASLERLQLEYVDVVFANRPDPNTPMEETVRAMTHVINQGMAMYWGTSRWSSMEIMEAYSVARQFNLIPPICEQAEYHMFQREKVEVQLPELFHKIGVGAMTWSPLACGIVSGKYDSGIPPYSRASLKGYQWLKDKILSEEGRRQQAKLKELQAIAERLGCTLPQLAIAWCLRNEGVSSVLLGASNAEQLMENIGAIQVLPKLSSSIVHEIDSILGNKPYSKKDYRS
Alpha-2C adrenergic receptor (Homo sapiens), sequence (P18825 whole entry, looked up): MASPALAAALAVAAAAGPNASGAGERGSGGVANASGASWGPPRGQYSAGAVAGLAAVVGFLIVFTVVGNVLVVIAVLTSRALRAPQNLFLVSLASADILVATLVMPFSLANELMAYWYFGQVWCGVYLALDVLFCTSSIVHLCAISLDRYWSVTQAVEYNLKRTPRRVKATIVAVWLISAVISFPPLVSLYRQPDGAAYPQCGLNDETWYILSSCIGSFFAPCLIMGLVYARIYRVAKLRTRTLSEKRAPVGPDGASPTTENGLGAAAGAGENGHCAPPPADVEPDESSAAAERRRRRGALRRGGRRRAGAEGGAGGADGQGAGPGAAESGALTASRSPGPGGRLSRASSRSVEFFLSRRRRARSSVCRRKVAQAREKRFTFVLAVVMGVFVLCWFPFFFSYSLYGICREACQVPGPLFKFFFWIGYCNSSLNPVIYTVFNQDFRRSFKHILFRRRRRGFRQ

SMILES | cell count [1] | inhibition [1] | inhibition of aggregation [2] | nuclei count [2] [%] | inhibition [3] | nuclei count [3] [%] | fluorescence slope [4] | NADPH fluorescence slope [5] | slope [6] | inhibition [7] | inhibition [8]
CN(C(=O)c1cc2sccc2n1C)C1CCCCC1 | 227 | 1% (inactive) | 5.1% (inactive) | 80.1 | -64% (inactive) | 116 | -0.487 (inactive) | 2.7e-05 (inactive) | 0.00503 (inactive) | -56.2% (inactive) | -93.3% (inactive)
Cc1ccc(S(=O)(=O)NCCOC(=O)Nc2sc(=S)n(C)c2C)cc1 | 466 | 1.6% (inactive) | -2.2% (inactive) | 103 | 15% (inactive) | 108 | -0.5 (inactive) | 3.3e-05 (inactive) | 0.00618 (inactive) | -15% (inactive) | 15.5% (inactive)
COc1ccc(OCCSc2nc3ccccc3n2CC(=O)O)cc1 | 321 | -9.2% (inactive) | -1.3% (inactive) | 108 | -133% (inactive) | 133 | -0.356 (inactive) | -5.2e-05 (inactive) | 0.00591 (inactive) | 16.6% (inactive) | 20.3% (inactive)
O=C(CCNC(=O)c1ccc(Br)o1)NC1CCCC1 | 507 | -18.2% (inactive) | 35.3% (inactive) | 77.7 | -29.9% (inactive) | 87.3 | -0.365 (inactive) | -5e-05 (inactive) | 0.00549 (inactive) | 14.4% (inactive) | 13.1% (inactive)
CC(C)C1C2=C(CC(C)(C)CC2=O)ON1c1ccccc1 (stereo not drawn) | 444 | 0.5% (inactive) | 9.1% (inactive) | 86.8 | -51.2% (inactive) | 115 | -0.476 (inactive) | -4.4e-05 (inactive) | 0.0045 (inactive) | 14.4% (inactive) | 16.5% (inactive)
O=C(COC(=O)CCC1CCCC1)Nc1ccc(Cl)cn1 | 429 | -4.8% (inactive) | -13.9% (inactive) | 115 | -27.8% (inactive) | 108 | -0.345 (inactive) | -5.6e-05 (inactive) | 0.00786 (inactive) | -6.45% (inactive) | 3.24% (inactive)
O=S(=O)(c1ccc(Oc2ccc(-c3nnco3)cc2)nc1)N1CCC(Cc2ccccc2)CC1 | 396 | -10.6% (inactive) | -26.7% (inactive) | 102 | -1% (inactive) | 108 | -0.508 (inactive) | -5e-05 (inactive) | 0.00554 (inactive) | 1.05% (inactive) | 5.84% (inactive)
Cc1ccc(N2C(=O)c3oc4ccccc4c(=O)c3C2c2cccc(O)c2)nc1 (stereo not drawn) | 752 | 6.1% (inactive) | -1.9% (inactive) | 64.5 | -6.3% (inactive) | 66.8 | -0.589 (inactive) | -3.8e-06 (inactive) | 0.00643 (inactive) | 11% (inactive) | 14.6% (inactive)
